Common to all, as to assay: Cytotoxic Profiling of Annotated Libraries Using Quantitative High-Throughput Screening (AID 1296008); further: nearly all actives have a fitted effect of over 60% in size
What all share (settings): Five cell lines viability, CellTiter-Glo ATP luminescence, 48-72 h; max response: active compounds read low
For orientation: Cellular ATP, detected with luciferase, serves as a proxy for viable cell number.

For experiment [1], the system named is CRL-7250. Put shortly:
(§1)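 Cytotoxicity was measured as CellTiter-Glo ATP luminescence, read after 10 min at room temperature. Compound treatment of the cells lasted 48 or 72 hr at 37 degrees Celsius in a qHTS format.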

Experiment [2] concerns HEK293. Put shortly:
as §1

Experiment [3] concerns HaCat. The gist of the method: as §1
Experiment [4] has as its system KB-3-1. Put shortly:
as §1

The test system of experiment [5] is NIH3T3. The gist of the method: as §1

Inconclusive results are not listed. Values without a mark were called inactive. Calls of active or inactive are those of the source. The call rests on the fitted dose curve; in most records, active means well fitted inhibition curve with a large enough effect; inconclusive means small, poorly fitted or top-dose-only effect; inactive means flat fitted curve, though single readings scatter.
On the % scale 0 is the no-effect control and ±100 the full control effect; potency means the concentration at half of the fitted maximal effect.

As to `CC(C)=CC/C=C(\C)[C@H]1CC[C@]2(C)[C@@H]1[C@H](O)C[C@@H]1[C@@]3(C)CC[C@H](O)C(C)(C)[C@@H]3[C@@H](O[C@@H]3O[C@H](CO)[C@@H](O)[C@H](O)[C@H]3O)C[C@]12C`, the max response was 2.02% in experiment [1], -11.4% in experiment [2], 4.08% in experiment [3] and -21.6% in experiment [5]. The compound was classed as inactive in experiment [4].
Take `CC/C=C\[C@H](O)[C@H](O)C1=C(C)C(=O)[C@]2(O1)C(=O)N[C@@](OC)(C(=O)c1ccccc1)[C@@H]2O`: the max response in experiment [1] was -16%; in experiment [2] it was -0.3%; in experiment [3], -9.21%; in experiment [4], 7.92%; in experiment [5] it was 1.26%.
Turning to `C=C1C(=O)O[C@@H]2C[C@H](C)[C@@]3(O)C=C(C(C)=O)[C@]4(CC3C[C@H]12)C(=O)O[C@H]1C[C@@H](C)C(CCC(C)=O)=CC[C@H]14` (stereo not given in full), the compound was called inactive in experiment [1] and in experiment [4]. In addition, the values for the max response in experiment [2], in experiment [3] and in experiment [5] were -5.38%, -0.117% and -0.126%, respectively.
Take `C=C1CCC[C@]2(C)CC[C@@H](C(=C)C(=O)O)[C@H](O)[C@@H]12`: the max response in experiment [1] was -0.497%; in experiment [2] it was -1.48%; in experiment [4] it was 1.72%; in experiment [5] it was -0.289%. Also, the compound was called inactive in experiment [3].
`C/C=C/C(O)C1OC(=O)CC1Nc1ccc(C(=O)O)cc1` (stereo not given): the max response in experiment [1] is 4.31%; in experiment [2], 4.45%; in experiment [3], -8.27%; in experiment [4], 8.51%; in experiment [5] it was 1.46%.
Take `C[C@@H]1O[C@@H](OC[C@H]2O[C@@H](OC(CCCCc3ccc(O)cc3)CCc3ccc(O)cc3)[C@H](O)[C@@H](O)[C@@H]2O)[C@H](O)[C@H](O)[C@H]1O` (stereo not given in full): the max response in experiment [1] is 3.8%; in experiment [2], 1.77%; in experiment [3], -5.01%; in experiment [5], -4.82%. In experiment [4], the result was inactive.
In the case of `CC1(C(=O)O)CCCC2(C)C3CCC4CC3(CCC12)CC4=O` (stereo not given), the max response in experiment [1] was -1.87%; in experiment [2], 0.827%; in experiment [3], 2.83%; in experiment [4], -1.11%; in experiment [5] it was -6.02%.
For the compound `CC12CCC(OC3OC(CO)C(O)C(OC4OC(CO)C(O)C(O)C4O)C3O)CC1CCC1C2CCC2(C)/C(=C3/COC(=O)C3)CCC12O` (stereo not given), the max response is -8.75% in experiment [1]; -1.14% in experiment [2]; -0.083% in experiment [3]; -0.791% in experiment [4]; 4.18% in experiment [5].
In the case of `C=C1CN(Cc2ccc(C(=O)Nc3ccccc3N)cc2)C(=O)c2ccccc21`, the Potency in experiment [1] was 2.06 µM (active); in experiment [2], 1.46 µM (active); in experiment [3], 5.8 µM (active); in experiment [4] it was 1.84 µM (active); in experiment [5], 3.66 µM (active).
On to `CC(=O)OC1CC2(C)C3=CCC4(C)C5C(O)C(O)C(C(C)C)C5(C)CCC4(C)C3CCC2C(C)(C)C1OC1OC(CO)C(O)C(O)C1O` (stereo not given), for which the max response is -9.78% in experiment [1]; -1.39% in experiment [2]; -3% in experiment [3]; 2.57% in experiment [4]; 4.87% in experiment [5].
Regarding `C[C@@H]1CC[C@]2(C(=O)O[C@@H]3O[C@H](CO)[C@@H](O)[C@H](O)[C@H]3O)CC[C@]3(C)C(=CCC4[C@@]5(C)C[C@@H](O)[C@H](O)[C@](C)(C(=O)O)C5CC[C@]43C)[C@@H]2[C@]1(C)O` (stereo not given in full), the call in experiment [1] and in experiment [3] was inactive. The max response in experiment [2] is 2.11%; in experiment [4] it was 5.29%; in experiment [5], 0.619%.
Take `C[C@@H]1O[C@@H](O[C@@H]2[C@@H](O)[C@H](O[C@H]3[C@H](O[C@H]4CC[C@@]5(C)C(CC[C@]6(C)C5CC=C5[C@@H]7CC(C)(C)CC[C@]7(C(=O)O[C@@H]7O[C@H](CO)[C@@H](O)[C@H](O)[C@H]7O[C@@H]7O[C@@H](C)[C@H](O[C@@H]8O[C@@H](C)[C@H](O)[C@@H](O)[C@H]8O)[C@@H](O)[C@H]7O)CC[C@]56C)[C@@]4(C)CO)O[C@H](C(=O)O)[C@@H](O)[C@@H]3O)O[C@H](CO)[C@H]2O)[C@H](O)[C@H](O)[C@H]1O` (stereo not given in full): the outcome in experiment [1] was inactive. The max response in experiment [2] is -2.3%; in experiment [3], 4.58%; in experiment [4], 5.11%; in experiment [5], 2.85%.
For `C=C(CO)C12OC1C1(C)C(=CC2=O)C(O)C(O)CC1C` (stereo not given), the max response in experiment [1] is -0.172%; in experiment [2], -0.602%; in experiment [3], -9.32%; in experiment [4], 3.94%; in experiment [5], -6.8%.
On to `CC(=O)O[C@H]1[C@@H](O)[C@H](O[C@H]2[C@@H]3C=CO[C@@H](O[C@H]4O[C@@H](CO)[C@H](O)[C@@H](O)[C@@H]4O)[C@@H]3[C@@]3(CO)O[C@@H]23)O[C@@H](C)[C@@H]1OC(=O)/C=C/c1ccccc1`, for which the max response in experiment [1] was -1.67%; in experiment [2], 4.7%; in experiment [3] it was -2.99%; in experiment [5], -6.79%. Further, the result in experiment [4] was inactive.
On to `COC(=O)[C@@]1(c2ccc(C)cc2)C[C@H]1CN1CCC(O)(c2ccccc2)CC1`, for which the max response is 3.12% in experiment [1]; -9.08% in experiment [2]; -4.07% in experiment [3]; -2.51% in experiment [4]; -2.42% in experiment [5].
As to `CC(CCC1(O)OC2CC3C4CCC5CC(O[C@@H]6O[C@H](CO)[C@@H](O)[C@H](O)[C@H]6O[C@@H]6O[C@@H](C)[C@H](O)[C@@H](O)[C@H]6O)C(O)CC5(C)C4CCC3(C)C2C1C)CO[C@@H]1O[C@H](CO)[C@@H](O)[C@H](O)[C@H]1O` (stereo not given in full), the max response in experiment [1] is -4.35%; in experiment [2] it was 0.184%; in experiment [3], -8.4%; in experiment [4], -6.35%; in experiment [5] it was -21%.
As to `Cc1cc(C(N)=O)ccc1-n1c(CCC(=O)O)ccc1-c1ccc(-n2ccnc2)cc1`, the max response in experiment [1] was 1.88%; in experiment [2], -3.97%; in experiment [3], -1.63%; in experiment [4] it was 7.2%; in experiment [5], -2.74%.
With `Cn1c2ccc(F)cc2c2c(C(=O)N3CCCC3)cn(-c3ccccc3)c(=O)c21`, the compound was called inactive in experiment [1] and in experiment [4]. Besides, the max response in experiment [2] is -22.1%; in experiment [3], -0.557%; in experiment [5], -3.48%.
As for `COc1cc(N2CCC(N3CCN(C)CC3)CC2)ccc1Nc1ncc(Cl)c(-c2c[nH]c3ccccc23)n1`, the Potency is 10.3 µM (active) in experiment [1]; 2.91 µM (active) in experiment [2]; 3.66 µM (active) in experiment [3]; 4.61 µM (active) in experiment [4]; 1.46 µM (active) in experiment [5].
Consider `COC(=O)c1ccc(OC(CO)C(O)c2ccc(O)c(OC)c2)c(OC)c1` (stereo not given), for which the max response is 0.832% in experiment [1]; 1.51% in experiment [2]; 1.74% in experiment [3]; -5.47% in experiment [4]; -1.03% in experiment [5].
In the case of `CC(C)=CCC(O)/C(C)=C/CO[C@@H]1O[C@H](CO)[C@@H](O)[C@H](O)[C@H]1O` (stereo not given in full), the compound was classed as inactive in experiment [1] and in experiment [4]. In addition, the max response is -0.719% in experiment [2], -6.63% in experiment [3] and 0.203% in experiment [5].
For the compound `COC(=O)c1ccccc1O[C@@H]1O[C@H](CO)[C@@H](O)[C@H](O)[C@H]1O[C@@H]1O[C@@H](C)[C@H](O)[C@@H](O)[C@H]1O`, in experiment [1], the call was inactive. In addition, the max response in experiment [2] is 3.36%; in experiment [3], -1.51%; in experiment [4], 3.4%; in experiment [5], 0.854%.
As for `COc1ccc(N2CCOCC2)c2sc(NC(=O)N3CCC(C)(O)CC3)nc12`, the max response in experiment [1] was 0.434%; in experiment [2] it was -6.66%; in experiment [3] it was 3.93%; in experiment [5], -12%. For the same compound, the compound was classed as inactive in experiment [4].
`C=CC/C=C\C/C=C\CCCCCCCc1cccc(O)c1C(=O)O`: the outcome in experiment [1] was inactive. Moreover, the max response in experiment [2] is -5.53%; in experiment [3], 3.56%; in experiment [4] it was 4.36%; in experiment [5], -1.27%.
As for `C=C1C(=O)O[C@H]2[C@H]1CC/C(C)=C/CC[C@@]1(C)O[C@@H]21`, the max response was -15.8% in experiment [1]; -18.1% in experiment [2]; -3.65% in experiment [3]; -4.28% in experiment [4]; 0.479% in experiment [5].
On to `C[C@H]1CC(=O)Nc2cccc(-c3cnn(C(C)(C)C)c3)c2N1`, for which the max response was -2.99% in experiment [1]; 2.23% in experiment [2]; 4.21% in experiment [3]; -8.91% in experiment [4]; -7.27% in experiment [5].
For `COC(=O)/C=C/C12COC(C)(C)C1C(O)C(OC(C)=O)C1(C)C2CCC2(C)C(c3ccoc3)OC(=O)C3OC321` (stereo not given) the same measures were -1.53%, -22.6%, -1.09%, -5.77% and -16.9%.
As for `CN1CCc2nc(C(=O)N[C@@H]3C[C@@H](C(=O)N(C)C)CC[C@@H]3NC(=O)C(=O)Nc3ccc(Cl)cn3)sc2C1`, the max response in experiment [1] is 3.08%; in experiment [2], -78.6%; in experiment [3], -24.6%; in experiment [4], -42%; in experiment [5], -49.4%.
In the case of `CCC(=O)O[C@H]1C(C)(C)[C@H]([C@@H](O)C(=O)OC)[C@]2(C)C(=O)[C@@]1(O)[C@H]1O[C@]13C1CC(=O)O[C@@H](c4ccoc4)[C@]1(C)CCC32` (stereo not given in full), the max response in experiment [1] was 0.287%; in experiment [2], -1.59%; in experiment [3], -11.6%; in experiment [4], -4.09%; in experiment [5] it was -25.4%.
For `N#Cc1ccc(C(=O)N2CCC3(CC2)N=C(N)c2c(F)ccc(F)c2N3)cn1` the same measures were -4.2%, -18.7%, 2.01%, -9.49% and -5.13%.
The corresponding values for `COCC1OC(OC(C)(C)C2CCC3(C)C=C(C4CCC5C4(C)CC(O)C4OC(C(C)(C)OC6OC(CO)C(O)C(O)C6NC(C)=O)CCC45C)CCC3O2)C(NC(C)=O)C(O)C1O` (stereo not given) are 2.51%, -5.83%, -6.25%, 1.62% and 1.73%.
Turning to `OC/C=C/c1ccc(O[C@@H]2O[C@H](CO)[C@@H](O)[C@H](O)[C@H]2O)cc1`, the max response in experiment [1] is -14.7%; in experiment [2], -1.19%; in experiment [3], 4.35%; in experiment [4], 3.13%; in experiment [5], -0.785%.
`C=C1CC[C@@H]2[C@@](C)(CO[C@@H]3O[C@H](CO)C(O)[C@H](O)C3O)[C@H](O)CC[C@@]2(C)[C@@H]1CC/C(C)=C/CO` (stereo not given in full): the compound was classed as inactive in experiment [1] and in experiment [4]. Moreover, the max response is 1.32% in experiment [2], -3.82% in experiment [3] and -10.1% in experiment [5].
In the case of `C=C1[C@H](OC(C)=O)[C@H]2[C@@H](OC(C)=O)[C@](C)(OC(C)=O)C[C@]2(OC(C)=O)C(=O)[C@H](C)/C=C/C(C)(C)C(=O)[C@H](OC(=O)C(C)CC)[C@H]1OC(C)=O` (stereo not given in full), the max response in experiment [1] was -1.41%; in experiment [2] it was 1.43%; in experiment [3] it was -2.99%; in experiment [5] it was -13.5%. The compound was classed as inactive in experiment [4].
